# PubChem BioAssay
# Active and inactive are the calls of the source.
# How the values were obtained:
# [1] = test system: Plasmodium falciparum Sir2 (PF13_0152, Sir2A); assay: pfSir2 binders on small-molecule microarrays, primary screen, biochemical, small-molecule microarray, 635 nm fluorescence (AID 1098); conditions: small-molecule microarray binding, fluorescence 635 nm; higher = more signal;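 further: score merges spot fluorescence intensity with its signal-to-noise ratio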
# [2] = small-molecule microarray binders of probe aDKK1, primary screen, biochemical, biotinylated probe, 635/667 nm fluorescence (AID 1099); conditions: higher = more signal;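 further: score merges 667nm spot fluorescence with signal to noise across triplicate slides; reference of the scale not given here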
# [3] = small-molecule microarray binders of probe aCHRDL2, primary screen, biochemical, biotinylated probe, 635/667 nm fluorescence (AID 1100); conditions: higher = more signal
# [4] = splicing luciferase reporter signal modulators, primary screen, spliceosome inhibition project, cell-based, HEK293, splice +/- reporter (AID 1101); conditions: luminescence, 24 h, higher = more signal, called active from +8 up or from −8 down;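 further: HEK293 cells carrying a splicing-competent luciferase reporter gene; test concentration not given here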
# [5] = target: Fibroblast growth factor 10 (Homo sapiens) (UniProt O15520); assay: FGF10 binders on small-molecule microarrays, primary screen, biochemical, small-molecule microarray, 635 nm fluorescence (AID 1102); conditions: FGF10 binding, fluorescence 635 nm, higher = more signal
# Fibroblast growth factor 10 (Homo sapiens), sequence (O15520 whole entry, looked up): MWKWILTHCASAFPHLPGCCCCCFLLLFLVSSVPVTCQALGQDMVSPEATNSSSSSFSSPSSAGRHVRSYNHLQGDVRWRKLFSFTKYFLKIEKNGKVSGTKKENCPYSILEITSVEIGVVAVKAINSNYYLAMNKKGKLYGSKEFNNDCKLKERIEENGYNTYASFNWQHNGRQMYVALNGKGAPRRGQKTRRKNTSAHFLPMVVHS
# [6] = test system: glycogen synthase kinase-3 (GSK3A per assay name; protocol says GSK3B); assay: GSK3 binders on small-molecule microarrays, primary screen, biochemical, small-molecule microarray, 635 nm fluorescence, GSK3A (AID 1103); conditions: small-molecule microarray binding, fluorescence 635 nm; higher = more signal; further: the record names both GSK3A and GSK3B
# [7] = target: Epidermal growth factor receptor (Homo sapiens) (UniProt P00533); assay: EGFR binders on small-molecule microarrays, primary screen, biochemical, small-molecule microarray, 635 nm fluorescence (AID 1104); conditions: EGFR binding, higher = more signal;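 further: score merges 667 nm emission intensity with spot signal to noise over triplicate slides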
# Epidermal growth factor receptor (Homo sapiens), sequence (P00533 whole entry, looked up): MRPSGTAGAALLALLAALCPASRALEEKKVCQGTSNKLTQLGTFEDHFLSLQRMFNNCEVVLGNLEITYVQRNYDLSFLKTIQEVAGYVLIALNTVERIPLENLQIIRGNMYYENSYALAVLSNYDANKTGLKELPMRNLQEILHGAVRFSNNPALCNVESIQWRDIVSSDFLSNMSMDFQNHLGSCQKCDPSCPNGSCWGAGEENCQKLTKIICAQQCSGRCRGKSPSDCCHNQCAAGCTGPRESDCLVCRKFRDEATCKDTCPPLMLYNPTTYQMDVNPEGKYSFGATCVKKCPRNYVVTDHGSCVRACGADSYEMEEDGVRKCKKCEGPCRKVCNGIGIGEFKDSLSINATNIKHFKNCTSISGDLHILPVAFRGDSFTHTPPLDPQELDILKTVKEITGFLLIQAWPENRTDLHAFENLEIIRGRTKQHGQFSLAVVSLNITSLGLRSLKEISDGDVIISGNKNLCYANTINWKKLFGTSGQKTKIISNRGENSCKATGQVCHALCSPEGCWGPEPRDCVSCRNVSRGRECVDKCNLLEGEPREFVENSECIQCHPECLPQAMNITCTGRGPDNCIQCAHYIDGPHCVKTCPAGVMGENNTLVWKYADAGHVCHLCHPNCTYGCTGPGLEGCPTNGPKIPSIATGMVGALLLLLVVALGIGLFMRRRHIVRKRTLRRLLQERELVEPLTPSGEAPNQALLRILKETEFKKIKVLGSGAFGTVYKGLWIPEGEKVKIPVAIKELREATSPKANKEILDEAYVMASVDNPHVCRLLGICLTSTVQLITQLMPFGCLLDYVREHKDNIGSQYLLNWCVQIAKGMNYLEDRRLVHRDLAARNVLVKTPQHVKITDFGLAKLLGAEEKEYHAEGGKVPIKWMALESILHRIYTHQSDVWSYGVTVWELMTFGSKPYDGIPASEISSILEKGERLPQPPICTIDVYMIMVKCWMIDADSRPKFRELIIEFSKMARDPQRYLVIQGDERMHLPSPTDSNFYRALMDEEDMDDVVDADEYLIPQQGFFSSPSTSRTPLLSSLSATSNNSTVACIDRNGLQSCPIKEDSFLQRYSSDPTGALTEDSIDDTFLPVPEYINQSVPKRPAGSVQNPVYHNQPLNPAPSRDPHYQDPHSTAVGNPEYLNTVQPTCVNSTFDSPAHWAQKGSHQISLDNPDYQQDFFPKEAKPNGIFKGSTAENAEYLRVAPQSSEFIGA
# [8] = target: Follistatin-related protein 3 (Homo sapiens) (UniProt O95633); assay: FSTL3 binders on small-molecule microarrays, primary screen, biochemical, small-molecule microarray, 635 nm fluorescence (AID 1105); conditions: FSTL3 binding, higher = more signal;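 further: score merges emission near 667 nm and signal to noise per printed spot across three slides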
# Follistatin-related protein 3 (Homo sapiens), sequence (O95633 whole entry, looked up): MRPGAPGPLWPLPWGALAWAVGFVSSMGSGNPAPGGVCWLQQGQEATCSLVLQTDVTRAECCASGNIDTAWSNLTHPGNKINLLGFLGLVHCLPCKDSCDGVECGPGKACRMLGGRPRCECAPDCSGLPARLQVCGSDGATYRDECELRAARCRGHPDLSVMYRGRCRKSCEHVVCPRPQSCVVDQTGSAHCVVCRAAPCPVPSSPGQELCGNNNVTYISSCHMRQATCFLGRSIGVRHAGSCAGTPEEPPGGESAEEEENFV
# [9] = target: Dickkopf-related protein 1 (Homo sapiens) (UniProt O94907); assay: DKK1 binders on small-molecule microarrays, primary screen, biochemical, small-molecule microarray, 635 nm fluorescence scan (AID 1106); conditions: DKK1 binding, higher = more signal;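 further: score merges emission near 667 nm with signal to noise over three replicate slides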
# Dickkopf-related protein 1 (Homo sapiens), sequence (O94907 whole entry, looked up): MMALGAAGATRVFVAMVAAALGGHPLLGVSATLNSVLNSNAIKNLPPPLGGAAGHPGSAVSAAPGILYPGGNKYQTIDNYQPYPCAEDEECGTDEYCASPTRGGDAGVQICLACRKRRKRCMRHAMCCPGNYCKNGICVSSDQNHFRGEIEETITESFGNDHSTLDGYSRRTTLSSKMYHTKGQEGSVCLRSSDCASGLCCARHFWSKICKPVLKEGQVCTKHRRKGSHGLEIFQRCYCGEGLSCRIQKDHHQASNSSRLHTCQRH
# [10] = test system: Inhibin beta A chain (activin A); assay: INHBA (activin A) binders on microarrays, primary screen, biochemical, small-molecule microarray, 635 nm fluorescence scan (AID 1107); conditions: small-molecule microarray binding, higher = more signal;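 further: mouse activin A protein probed at 4.33 µg/mL on printed slides; score merges bound-protein fluorescence near 667 nm with spot signal-to-noise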
Structure (SMILES),composite z-score [1],composite z-score [2],composite z-score [3],z-score [4],composite z-score [5],composite z-score [6],composite z-score [7],composite z-score [8],composite z-score [9],composite z-score [10]
C[N+](C)(C)CCCCCCNC(=O)[C@@H]1C[C@@H]2C(=O)N[C@@H](Cc3ccccc3)C(=O)N2[C@@H]1c1cccc(OCCO)c1,1.63,-0.147,0.376,-0.189 (inactive),0.72,0.216,-0.0586,1.32,1.02,0.615
C=CCN1C(=O)[C@]2(O[C@H](CCn3cc([C@H](O)c4ccccc4)nn3)[C@@H]([Si](C)(C)c3ccc(OC)cc3)[C@@H]2C)c2ccccc21,0.474,-0.291,0.414,3.39 (inactive),-0.364,-0.781,-1.25,-0.581,-0.651,0.162
C=CCC(OC(C)=O)[C@@H]1[C@@H](N(Cc2cccc3ccccc23)C(=O)c2ccc(-c3ccccc3)cc2)c2cc(OCCCO)ccc2N1C(=O)c1ccc2ccccc2c1 (stereo not given in full),-0.101,0.25,0.357,-0.157 (inactive),0.0842,0.293,0.24,0.476,-0.601,1.28
Cc1ccc([C@@H]2C[C@@H](Sc3ccccc3)[C@H](C(=O)O)CN2S(=O)(=O)c2ccc(C)cc2)cc1,1.31,0.055,0.874,-0.521 (inactive),1.37,1.34,0.271,0.968,-0.0594,0.289
CN(C)CCCCCCNC(=O)[C@H]1C[C@H]2C(=O)N3CCC[C@H]3C(=O)N2[C@H]1c1ccc(O)cc1,1.42,0.11,0.0341,-0.8 (inactive),1.28,1.35,1.6,1.44,1.25,1.08
Cc1ccc(S[C@]2(C(=O)O)CC(=O)N(C(C)C)[C@@H]2c2ccc(CO)cc2I)cc1,1.33,0.831,1.18,-2.55 (inactive),0.0877,0.511,-0.645,0.315,-0.27,1.33
CC#CC(=O)Oc1ccccc1C=CC(=O)OCC,0.743,-0.223,-0.226,-0.634 (inactive),-0.176,0.0939,0.27,0.104,-0.0092,0.321
CC(C)C[C@@H]1NC(=O)[C@H](C(C)C)NC(=O)[C@@]23C(=O)N[C@@H](Cc4ccccc4)C2[C@H](C)[C@@]2(C)O[C@H]2C3/C=C/CC/C=C/CNC1=O (stereo not given in full),0.26,-0.189,-0.263,-0.76 (inactive),1.16,0.94,0.467,1.37,0.384,1.35
C=CCOC(=O)[C@H]1[C@@H]2C(=O)O[C@@H](c3ccccc3)[C@@H](c3ccccc3)N2[C@@H](c2ccc(OCCOC(=O)[C@H]3C[C@H]4C(=O)N[C@@H](CCCCNC(C)=O)C(=O)N4[C@H]3c3ccc(O)cc3)cc2)[C@]12C(=O)Nc1ccc(I)cc12,1.33,-0.182,-0.717,-0.0027 (inactive),0.707,1.11,0.506,1.26,0.667,1.02
COC(=O)[C@@]1(Cc2ccc(OC)cc2)[C@H]2c3cc(C(=O)N(C)C)n(CCc4ccccn4)c3C[C@H]2CN1C(=O)c1ccccc1,0.566,1.62,1.41,0.317 (inactive),0.286,-0.133,-0.011,0.0285,-0.586,0.937
O=C1NC(=O)C2C1C=CC(C(O)c1cc(C(F)(F)F)cc(C(F)(F)F)c1)N2Nc1ccccn1 (stereo not given),1.57,-0.0616,-0.387,1.35 (inactive),0.163,-0.164,0.22,0.431,0.0665,1.33
Cc1ccccc1C(O)C1C=CC2C(=O)N(c3ccccc3)C(=O)C2N1Nc1ccc(C(C)C)cc1 (stereo not given),0.623,0.456,0.857,0.26 (inactive),0.971,1,0.304,1.23,-0.372,0.625
COc1cc2c(cc1OC)CN(C(=O)[C@@H]1[C@H]3C(=O)O[C@H](c4ccccc4)[C@H](c4ccccc4)N3[C@H](c3ccccc3OCCO)[C@@]13C(=O)Nc1ccc(C#CCCO)cc13)CC2,1.53,0.235,0.547,0.107 (inactive),0.885,0.926,0.179,0.896,0.249,0.91
OCCCC1=CC(c2cccs2)N(Cc2cc3c(cc2Br)OCO3)CC1 (stereo not given),0.725,-0.16,0.197,-0.252 (inactive),0.21,-0.0247,-0.275,-0.0688,0.211,1.01
COC(=O)[C@@]1(Cc2ccc(F)cc2)[C@H]2c3cc(C(=O)N4CCCC4)n(CCCNc4ncc(C(F)(F)F)cc4Cl)c3C[C@H]2CN1C(=O)c1ccccc1,0.913,1.43,1.05,-2.38 (inactive),0.137,-0.548,0.23,-0.142,-0.808,1.17
COC(=O)[C@@]1(Cc2ccc(F)cc2)[C@H]2c3cc(C(=O)N(C)C)n(Cc4cc(F)c(F)c(F)c4)c3C[C@H]2CN1C(=O)c1ccccc1,0.931,0.9,1.19,-1.91 (inactive),1.16,0.744,-0.024,1.08,-0.85,0.529
COCCOC(=O)N1C(=O)[C@@]2(c3cc(C#CCCO)ccc31)[C@H](C(N)=O)[C@H]1C(=O)O[C@H](c3ccccc3)[C@H](c3ccccc3)N1[C@@H]2c1ccc(O)cc1,1.22,-0.163,0.489,0.477 (inactive),0.344,-0.124,-0.376,-0.131,0.0665,0.275
C=CCC(OC(C)=O)[C@@H]1[C@@H](N(Cc2ccc(-c3ccccc3)cc2)C(=O)c2ccc(-c3ccccc3)cc2)c2cc(OCCCO)ccc2N1C(=O)Cc1ccc2ccccc2c1 (stereo not given in full),-0.316,-0.108,0.336,-0.412 (inactive),-0.133,-0.0682,0.0825,0.394,0.0989,1.11
C=CCC(OC(C)=O)[C@@H]1[C@@H](N(Cc2cc3ccccc3o2)C(=O)c2cccc3ccccc23)c2cc(OCCCO)ccc2N1C(=O)c1ccc(-c2ccccc2)cc1 (stereo not given in full),-0.424,0.365,0.531,-1.82 (inactive),0.0822,-0.34,-0.0077,0.176,-0.0541,0.971
CC(C)C[C@@H]1NC(=O)[C@@H]2C[C@H](C(=O)NCc3ccc(F)cc3)[C@H](c3cccc(OCCO)c3)N2C1=O,1.52,-0.23,0.0811,-0.177 (inactive),1.2,0.615,0.284,0.946,0.322,-0.19
COCCOC(=O)N1C(=O)[C@@]2(c3ccccc31)[C@H](c1ccccc1OCCO)N1[C@H](c3ccccc3)[C@H](c3ccccc3)OC(=O)[C@H]1[C@@H]2C(=O)N1CCN(c2ncccn2)CC1,1.21,0.386,0.72,-0.869 (inactive),0.357,0.852,0.792,0.555,0.471,-0.0468
C=CC[C@]1(C(=O)NCCCOC)N=C(c2ccc(OCCCO)cc2)O[C@H]1c1ccccc1CN=[N+]=[N-],1.17,1.45,1.17,0.822 (inactive),0.944,1.22,0.0673,0.612,0.496,1.21
CCCCCCc1nc(-c2ccc(OC)nc2)cc2c1[Si](C(C)C)(C(C)C)O[C@H]2c1ccccc1,1.33,-0.0653,-0.459,-0.0107 (inactive),0.289,-0.0539,0.31,0.633,0.117,0.318
C=C(COC)/C(=C/C[C@@H](OC(=O)c1ccncc1)c1ccc(CO)o1)c1cc(C(=O)OC)ccc1OC,1.2,0.0709,-0.623,0.804 (inactive),1.47,1.15,1.06,1.48,1.27,1.03
CCN(CC)c1ccc(N2CC=CC34O[C@@H]5C=CCCOC(=O)C5[C@H]3C(=O)N(CCCCCCO)[C@@H]4C2=O)cc1 (stereo not given in full),1.93,-0.0776,0.414,-1.98 (inactive),-1.26,-0.39,-0.661,-0.879,-0.555,0.816
COC(=O)C(CC#Cc1ccc2c(c1)[C@]1(C(=O)N2)[C@H](C(=O)Nc2nc3ccccc3s2)[C@H]2C(=O)O[C@H](c3ccccc3)[C@H](c3ccccc3)N2[C@@H]1c1ccc(O)cc1)C(=O)OC,1.18,0.381,0.454,-0.204 (inactive),1.28,1.29,0.642,1.4,0.829,0.381
C=CCC(OC(C)=O)[C@@H]1[C@@H](N(Cc2ccc(-c3ccccc3)cc2)C(=O)Cc2ccc(OC)cc2)c2cc(OCCCO)ccc2N1C(=O)Cc1ccc2ccccc2c1 (stereo not given in full),-0.324,-0.0834,0.308,0.247 (inactive),-0.437,-0.299,-0.163,-0.0274,-0.0237,1.06
COC(=O)[C@@]1(Cc2ccccc2)N=C(c2ccc(OCCCO)cc2)O[C@H]1c1ccccc1,1.65,0.206,0.893,6.38 (inactive),0.0071,0.319,-1.08,-1.05,-0.862,0.599
